Reference: PubChem BioAssay

What was measured:
[1] = system: Human papillomavirus type 1a protein E7 (residues 44-93); assay: HPV1a E7 fragment binders on microarrays, primary screen, biochemical, small-molecule microarray, residues 44-93, 635 nm fluorescence (AID 1108); conditions: small-molecule microarray binding, fluorescence 635 nm; higher = more signal;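 further: E7 fragment applied at 1 µg/mL in TBST for 1 h at 4 C; score combines spot fluorescence with its signal to noise ratio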
[2] = modulators of HCV replicon luciferase signal, primary screen, HCV replication inhibitor project, Huh7 cells, luciferase reporter (AID 1109); conditions: 48 h, higher = more signal;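 further: huh7 hepatoma cells harbouring a luciferase neomycin HCV replicon reporter; luciferase luminescence as measure of HCV replicon replication; test concentration not given here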
[3] = target: Left-right determination factor 2 (Homo sapiens) (UniProt O00292); assay: LEFTY2 binders on small-molecule microarrays, primary screen, biochemical, small-molecule microarray, 635 nm fluorescence scan (AID 1110); conditions: LEFTY2 binding, higher = more signal
Left-right determination factor 2 (Homo sapiens), sequence (O00292 whole entry, looked up): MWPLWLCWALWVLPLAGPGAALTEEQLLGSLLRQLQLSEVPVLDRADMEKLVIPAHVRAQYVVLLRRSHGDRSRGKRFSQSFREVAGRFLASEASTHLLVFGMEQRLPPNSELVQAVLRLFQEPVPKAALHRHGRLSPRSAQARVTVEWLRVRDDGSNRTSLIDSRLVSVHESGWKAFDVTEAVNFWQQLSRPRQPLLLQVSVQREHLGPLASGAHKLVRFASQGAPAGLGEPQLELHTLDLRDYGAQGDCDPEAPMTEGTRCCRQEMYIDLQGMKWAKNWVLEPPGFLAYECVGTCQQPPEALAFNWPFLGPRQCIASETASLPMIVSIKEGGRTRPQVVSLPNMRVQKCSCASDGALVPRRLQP

[4] = target: Calmodulin-1 (Homo sapiens) (UniProt P0DP23); assay: CALM1 binders on microarrays, EGTA buffer, profiling panel, biochemical, small-molecule microarray, Cy5-labelled CALM1 (AID 1111); conditions: Cy5-CALM1 binding fluorescence, higher = more signal;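 further: labelled calmodulin applied in Tris saline Tween buffer holding calcium plus EGTA and DTT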
[5] = target: Calmodulin-1 (Homo sapiens) (UniProt P0DP23); assay: calcium-bound CALM1 binders on microarrays, profiling panel, artefact control for SMM control-protein annotation, biochemical, small-molecule microarray, Cy5-labelled CALM1, plus calcium (AID 1112); conditions: Cy5-CALM1 binding fluorescence, higher = more signal;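 further: score merges spot fluorescence with signal to noise from triplicate slides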
[6] = small-molecule microarray binders of probe aWnt5a, primary screen, biochemical, biotinylated probe, 635/667 nm fluorescence (AID 1113); conditions: higher = more signal;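 further: score merges 667 nm fluorescence intensity with signal-to-noise per printed feature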
[7] = small-molecule microarray binders of probe aShh, primary screen, biochemical, biotinylated probe, 635/667 nm fluorescence (AID 1114); conditions: higher = more signal;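 further: probe is biotin-labelled aShh protein from a stem cell growth factor screen; measures binding of labelled protein to compounds printed on the slide; score merges feature fluorescence at 667 nm with signal-to-noise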
[8] = small-molecule microarray binders of probe aNog, primary screen, biochemical, biotinylated probe, 635/667 nm fluorescence (AID 1115); conditions: higher = more signal;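 further: probe is biotinylated aNog protein used at 0.15 µg/mL for 1 h at 4 C; z-score combines 667 nm fluorescence of each spot with its signal to noise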
[9] = target: Torsin-1A-interacting protein 1 (Homo sapiens) (UniProt Q5JTV8); assay: LAP1 binders from COS7 cell lysate, primary screen, small-molecule microarray, 635/667 nm fluorescence (AID 1116); conditions: COS7-hLAP1 lysate binding, 635 nm fluorescence, higher = more signal
Torsin-1A-interacting protein 1 (Homo sapiens), sequence (Q5JTV8 whole entry, looked up): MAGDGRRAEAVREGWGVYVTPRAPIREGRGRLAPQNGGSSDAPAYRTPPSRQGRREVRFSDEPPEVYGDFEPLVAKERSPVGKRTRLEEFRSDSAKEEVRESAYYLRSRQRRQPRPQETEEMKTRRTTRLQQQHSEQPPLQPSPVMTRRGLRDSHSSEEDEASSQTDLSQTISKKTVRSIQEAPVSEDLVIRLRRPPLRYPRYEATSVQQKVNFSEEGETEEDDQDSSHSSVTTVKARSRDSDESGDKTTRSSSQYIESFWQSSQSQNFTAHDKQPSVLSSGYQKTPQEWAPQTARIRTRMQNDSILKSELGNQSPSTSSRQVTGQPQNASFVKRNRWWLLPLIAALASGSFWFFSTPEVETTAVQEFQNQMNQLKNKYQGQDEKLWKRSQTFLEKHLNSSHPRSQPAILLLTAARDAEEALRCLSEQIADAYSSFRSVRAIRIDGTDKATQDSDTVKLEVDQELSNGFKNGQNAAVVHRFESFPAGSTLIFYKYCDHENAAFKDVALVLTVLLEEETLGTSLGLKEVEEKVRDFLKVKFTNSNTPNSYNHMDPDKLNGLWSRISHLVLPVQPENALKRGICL

[10] = target: Alpha-bungarotoxin (Bungarus multicinctus) (UniProt P60615); assay: alpha-bungarotoxin binders on microarray, profiling panel, artefact control for SMM control protein annotation, biochemical, small-molecule microarray, Alexa647 label, 635/667 nm fluorescence (AID 1117); conditions: alpha-BTX-A647 binding fluorescence, higher = more signal
Alpha-bungarotoxin (Bungarus multicinctus), sequence (P60615 whole entry, looked up): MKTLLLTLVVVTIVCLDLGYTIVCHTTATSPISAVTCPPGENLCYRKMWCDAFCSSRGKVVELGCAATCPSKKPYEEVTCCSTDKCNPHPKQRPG

Row | SMILES | composite z-score [1] | z-score [2] | composite z-score [3] | composite z-score [4] | composite z-score [5] | composite z-score [6] | composite z-score [7] | composite z-score [8] | composite z-score [9] | composite z-score [10]
1 | CC(=O)OC[C@H]1O[C@H](CCON=C(C)CCN2CCc3nc(-c4ccccc4)c(-c4ccccc4)cc3C2)C=C[C@@H]1OC(C)=O | 1.26 | -1.58 | 0.0439 | -0.205 | -0.174 | -0.0748 | -0.0425 | -0.273 | 0.624 | 1.57
2 | CC(CCN1CCc2nc(-c3ccccc3)c(-c3ccccc3)cc2C1)=NOC(C)CN1CCCCc2nc(C)c(C)cc21 (stereo not given) | 1.27 | -2.03 | 0.573 | 0.578 | -0.0705 | -0.0819 | -0.202 | -0.077 | 0.787 | 0.799
3 | C[C@H](c1ccccc1)N1C(=O)[C@H]2[C@H]3[C@H](O)[C@H](O)CC(=O)[C@@H]3CC[C@H]2C1=O | -0.81 | -1.22 | 0.417 | -0.229 | -0.465 | -0.0495 | -0.237 | 0.0638 | -0.0506 | 0.3
4 | O=C1C[C@@H](O)[C@@H](O)[C@@H]2[C@@H]3C(=O)N(C4CCCCC4)C(=O)[C@@H]3CC[C@H]12 | 0.717 | -0.0951 | 0.456 | -0.0292 | -0.57 | -0.114 | -0.309 | 0.0051 | 0.473 | -0.0214
5 | Cc1ccc(S[C@]2(C(=O)NCC(F)(F)F)CC(=O)N(Cc3ccccc3Cl)[C@@H]2c2ccc(CO)cc2I)cc1 | 0.859 | -1.16 | -0.692 | -0.391 | -0.0928 | -0.12 | -0.0035 | -0.383 | -0.373 | 2.06
6 | O[C@@H](Cc1ccccc1)[C@H]1C2C=CCCC(c3ccccc3)=C2CN1Cc1cccc(Cl)c1 (stereo not given in full) | 0.921 | -2.27 | 0.286 | -0.118 | -0.264 | -0.157 | -0.0243 | 0.14 | 0.464 | 0.475
7 | CCOC(=O)C1=CCC(c2cc3ccccc3[nH]2)NC1 (stereo not given) | -0.192 | -0.312 | 0.208 | -0.219 | 0.19 | 0.0438 | 0.204 | 0.562 | 0.97 | 0.864
8 | CC(=O)OC[C@H]1O[C@H](CCON=C[C@@H](C)[C@H](OCc2ccccc2)C(C)C)C=C[C@@H]1OC(C)=O | 0.837 | -0.461 | 0.646 | -0.501 | -0.911 | 0.0181 | -0.214 | -0.215 | 0.619 | 0.13
9 | [N-]=[N+]=NCc1ccccc1C[C@]1(C(=O)NCc2ccccc2)N=C(c2ccc(OCCCO)cc2)O[C@H]1c1ccccc1N=[N+]=[N-] | 0.878 | -2.05 | -0.612 | 1.35 | 0.743 | 0.0068 | 0.162 | -0.716 | 0.855 | 0.947
10 | C=C(/C(=C/C[C@H](OC(=O)c1ccncc1)c1ccc(OCCO)cc1)c1cnc2ccccc2c1)C(C)C | 1.31 | -2.01 | 1.06 | 0.0481 | -0.708 | 0.0324 | 0.13 | -0.338 | 2.24 | 1.67
11 | O=C1[C@H]2[C@H]3[C@H](O)[C@H](O)CC(=NOC[C@@H](O)COCc4ccco4)[C@@H]3CC[C@H]2C(=O)N1c1ccc(F)cc1F | 0.427 | 0.199 | 0.74 | -0.616 | -1.01 | -0.0792 | -0.13 | -0.236 | 0.515 | -0.255
12 | C=C(/C(=C/C[C@H](OC(C)=O)c1ccc(OCCO)cc1)c1cnc2ccccc2c1)C(C)C | 1.41 | -1.38 | 1.06 | 0.295 | -0.184 | 0.117 | -0.0917 | -0.243 | 0.782 | 0.911
13 | COC(=O)C1=CCC(c2cccc(Cl)c2)O1 (stereo not given) | 0.387 | -2.31 | 0.106 | 0.0588 | -0.23 | -0.0286 | -0.291 | 0.287 | 0.0692 | 0.648
14 | CC(C)=CCCC(C)=CCON=C1C[C@@H](O)[C@@H](O)[C@@H]2[C@@H]3C(=O)N(C[C@@H]4CCCO4)C(=O)[C@@H]3CC[C@@H]12 | 1.38 | 0.398 | 0.763 | -0.599 | -1.4 | -0.104 | -0.243 | -0.319 | 0.101 | 0.488
15 | CCN1C(=O)[C@H]2[C@H]3[C@H](O)[C@H](O)CC(=NOCc4ccccc4)[C@H]3CC[C@H]2C1=O | -0.0677 | 0.396 | 0.387 | -0.253 | -0.787 | -0.139 | -0.214 | 0.128 | 0.151 | 0.437
16 | O=C1C[C@@H](O)[C@@H](O)[C@@H]2[C@@H]3C(=O)N(c4cccc(Oc5ccccc5)c4)C(=O)[C@@H]3CC[C@@H]12 | 0.994 | -0.197 | 0.962 | 0.77 | -0.261 | -0.0327 | -0.206 | -0.4 | 0.613 | 0.106
17 | CCOC(=O)[C@H](CC(C)C)NC(=O)CCC1CC(OC(=O)NCCc2ccc(F)cc2)CC2(CCCC(COC(=O)NCc3ccccc3)O2)O1 (stereo not given in full) | 1.37 | -1.76 | 1.16 | 0.0292 | -0.008 | -0.113 | -0.214 | -0.183 | 0.575 | 0.287
18 | CCN1C(=O)[C@H]2[C@H]3[C@H](O)[C@H](O)CC(=NOC(C)CN4CCCCc5nc(C)c(C)cc54)[C@@H]3CC[C@H]2C1=O (stereo not given in full) | -0.504 | -1.17 | 0.905 | -2.14 | -1.31 | -0.184 | 0.0796 | -0.0489 | -0.401 | -0.294
19 | CCOC(=O)NN=C1C[C@@H](O)[C@@H](O)[C@@H]2[C@@H]3C(=O)N(C[C@@H]4CCCO4)C(=O)[C@@H]3CC[C@@H]12 | 0.396 | 0.353 | 0.238 | -0.375 | -0.32 | -0.0721 | -0.273 | -0.0428 | 0.584 | -0.189
20 | CO[C@H]1O[C@H](CO)[C@@H](OC(=O)Nc2ccc3c(c2)OCO3)[C@H](OC(=O)Nc2ccccc2-c2ccccc2)[C@@H]1OC(=O)Nc1ccccc1-c1ccccc1 | 1.36 | -2.26 | 0.232 | 1.6 | 0.116 | 0.0601 | 0.184 | 0.902 | 1.28 | 0.614
21 | C=C(COC)/C(=C/C[C@H](OC(=O)c1ccncc1)c1ccc(CO)o1)c1cc(C(=O)OC)ccc1OC | 0.822 | -0.718 | 0.208 | 0.0845 | -0.409 | -0.0107 | -0.0553 | -0.0446 | 0.0683 | 0.318
22 | CN(C)c1ccc(C(O)C2C=CC3C(=O)N(c4ccccc4)C(=O)C3N2Nc2ccccc2F)cc1 (stereo not given) | 1.31 | -0.369 | -0.633 | 0.104 | -0.472 | -0.0685 | 0.275 | 0.471 | 0.838 | 0.738
23 | COC(=O)[C@@H]1CCCN1C(=O)[C@@H](C)CO | 0.946 | 0.868 | 0.344 | 0.49 | 0.0051 | -0.0566 | -0.2 | 0.141 | 0.451 | 1.13
24 | CCCC=C(CCC)[C@@H](NC(=O)c1ccc(-c2ccccc2)cc1)c1ccc(C(=O)OC)cc1 | 1.38 | -0.552 | -0.394 | 1.84 | 1.31 | 0.194 | 0.0195 | 1.25 | 0.421 | 0.93
25 | CC(C)(C)N1CC=CC23O[C@@H]4C=CCCOC(=O)C4[C@H]2C(=O)N(CCCCCO)[C@@H]3C1=O (stereo not given in full) | 0.433 | 0.651 | -0.316 | -0.582 | -0.839 | -0.0327 | 0.0796 | -0.206 | 2.15 | -0.949
